BRCA1 expr act – activators of BRCA1 expression; MCF7-BRCA1-FFLuc reporter, luminescence, 48 h; response scale: scaled: vehicle 0%, 10 µM genistein 100%; Potency, µM (doses to about 46.1 µM), inactives show at the highest dose activation, actives largely listed as activators; actives 1.1% (n = 380,000); further: nearly all actives have a fitted effect of over 80% in size
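Cells: MCF7-BRCA1-FFLuc, 2000/well. Exposure: 48 h, 37 °C, 5% CO2. Read: luminescence, 15 min post-substrate. Controls: genistein 10 microM (maximal activation), DMSO (neutral).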
EPAC2 antagonist – EPAC2 (human) antagonism; actives 0.18% (n = 360,000); Q8WZA2; AID 720708; EPAC2 GEF exchange of Rap1B-BODIPY-GDP, fluorescence; Potency, µM (doses to about 114 µM), for the others: at the highest dose activity, negative = inhibition, usual class: inhibitors; further: on the % scale 0 is the no-effect control and ±100 the full control effect; nearly all actives have a fitted effect of over 45% in size
EPAC2 agonist – EPAC2 (human) agonism. Q8WZA2. EPAC2 activation, biochemical qHTS; response scale: 100% = 6.5 mM cAMP response. Potency, µM (series often up to 154 µM), for inactives: top-dose activation, hits mostly activators. actives 0.079% (n = 360,000); further: nearly all actives have a fitted effect of over 50% in size
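Compounds were added across a concentration range to EPAC2 (100 nM), RAP1B-BODIPY-GDP (250 nM) and GDP (50 uM). After 5 min at room temperature, fluorescence was recorded at 5-min intervals for 30 min.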
EPAC1 ag – agonists of human EPAC1 | O95398 | EPAC1 agonist qHTS, biochemical assay; response scale: 100% = response to 6.5 mM cAMP | Potency, µM (top dose mostly 154 µM), for inactives: top-dose activation, most hits filed as activators | actives 0.073% (n = 360,000); further: nearly all actives have a fitted effect of over 60% in size
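Compounds were pinned as a concentration titration into mixtures of EPAC1 (100 nM), BODIPY-GDP-loaded Rap1B (250 nM) and GDP (50 uM). After 5 min at room temperature, fluorescence was followed for 30 min; activity was scaled to 6.5 mM cAMP.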
EPAC1 antagonist – EPAC1 (human) antagonism; O95398; EPAC1 GEF assay, Rap1b-BODIPY-GDP exchange fluorescence; Potency, µM (titrated, usually from 115 µM), for the others: at the top dose activity change, negative = inhibition, most hits filed as inhibitors; actives 0.14% (n = 360,000); AID 720709;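 further: plate controls were vehicle for no effect and positive control for full effect; nearly all actives have a fitted effect of over 50% in size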
USP1 inh – USP1/UAF1 (human) deubiquitinase inhibition; O94782; recombinant USP1/UAF1, Ub-Rhodamine cleavage fluorescence; Potency, µM (titrated, usually from 57.1 µM), inactives show at the highest dose activity change, negative = inhibition, most hits filed as inhibitors; actives 0.23% (n = 390,000); further: on the % scale 0 is the no-effect control and ±100 the full control effect; nearly all actives have a fitted effect of over 60% in size
Target sequence (O94782 whole entry, looked up): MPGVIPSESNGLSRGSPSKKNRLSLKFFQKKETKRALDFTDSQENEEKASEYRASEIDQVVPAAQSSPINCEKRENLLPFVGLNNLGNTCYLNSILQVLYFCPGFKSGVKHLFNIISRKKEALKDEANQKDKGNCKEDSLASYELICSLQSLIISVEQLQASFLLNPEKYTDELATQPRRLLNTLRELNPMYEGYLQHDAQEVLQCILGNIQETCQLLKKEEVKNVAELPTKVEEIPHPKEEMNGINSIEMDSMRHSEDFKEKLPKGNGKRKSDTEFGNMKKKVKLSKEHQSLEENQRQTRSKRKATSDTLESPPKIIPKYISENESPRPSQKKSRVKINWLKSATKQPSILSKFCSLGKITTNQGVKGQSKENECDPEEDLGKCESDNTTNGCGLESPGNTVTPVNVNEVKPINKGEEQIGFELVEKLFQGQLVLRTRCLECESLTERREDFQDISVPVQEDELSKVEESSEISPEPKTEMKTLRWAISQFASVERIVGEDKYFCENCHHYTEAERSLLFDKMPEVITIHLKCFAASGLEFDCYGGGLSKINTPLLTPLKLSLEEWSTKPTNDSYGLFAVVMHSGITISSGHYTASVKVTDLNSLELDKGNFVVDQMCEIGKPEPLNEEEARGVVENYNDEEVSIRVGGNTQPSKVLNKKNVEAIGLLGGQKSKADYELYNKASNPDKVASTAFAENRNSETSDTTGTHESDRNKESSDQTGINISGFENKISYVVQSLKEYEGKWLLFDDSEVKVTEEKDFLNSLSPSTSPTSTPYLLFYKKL
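1 nM enzyme complex + cpd, 15 min RT; start with Ub-Rho 150nM final; kinetic fluorescence ex 480/em 540, 6 reads q60 s. Buffer 50mM HEPES pH 7.8, 0.5mM EDTA, 0.1 mg/ml BSA, 1mM TCEP, 0.01% Tween-20.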
* hit, by the source's call. Rows were chosen to be rich in hits. Some 1.4% of all compounds tested hit in one or more screens of this group. The call rests on the fitted dose curve; in most records, active means well fitted curve in the direction sought with a large enough effect; inconclusive means small, poorly fitted or top-dose-only effect, or another doubt; inactive means no such curve, though single readings can be large; an effect the other way counts as inactive or inconclusive. Potency means the concentration at half of the fitted maximal effect.

For S=C(NCCc1ccccc1)N1CCc2ccccc2C1 the results were BRCA1 expr act 10µM*, EPAC2 antagonist -14.2%, EPAC2 agonist 10.4%, EPAC1 ag 7.3%, EPAC1 antagonist 10.4% and USP1 inh -21.0%.
Screening O=C(CSc1nnc(-c2ccc(OC(F)F)cc2)o1)N1CCOCC1 returned BRCA1 expr act 12.6µM*, EPAC2 antagonist 7.1%, EPAC2 agonist 6.0%, EPAC1 ag -2.1%, EPAC1 antagonist 5.9% and USP1 inh -7.4%.
`O=C1NCCN/C1=C\C(=O)c1ccc(Br)cc1` gave BRCA1 expr act inconclusive, EPAC2 antagonist 0.3%, EPAC2 agonist 3.2%, EPAC1 ag 4.0%, EPAC1 antagonist -2.5% and USP1 inh -7.0%.
`CCCCN(C(=O)Cc1cccs1)c1nnc(-c2cccnc2)s1` gave BRCA1 expr act 3.16µM*, EPAC2 antagonist -2.4%, EPAC2 agonist 8.4%, EPAC1 ag 8.6%, EPAC1 antagonist -16.2% and USP1 inh -2.2%.
`O=C(NCCc1c[nH]c2ccccc12)c1cc(Cl)c2c(c1)OCO2` gave BRCA1 expr act 3.55µM*, EPAC2 antagonist -2.2%, EPAC2 agonist 25.7%, EPAC1 ag 15.8%, EPAC1 antagonist 23.9% and USP1 inh -18.4%.
For CCOc1ccc(CCNC(=O)c2ccc3c(c2)N(Cc2ccc(F)cc2)CCS3)cc1 the results were USP1 inh -1.8%.
CCOc1c(O)ccc(/C=C2\SC(=S)NC2=O)c1[N+](=O)[O-] was read as BRCA1 expr act 11.2µM*, EPAC2 antagonist 56.2µM*, EPAC2 agonist 2.1%, EPAC1 ag -1.4%, EPAC1 antagonist -21.1% and USP1 inh inconclusive.
For CCc1ccc(C(=O)NC2CCCCC2)s1 the results were BRCA1 expr act 3.55µM*, EPAC2 antagonist 4.8%, EPAC2 agonist 6.1%, EPAC1 ag 1.4%, EPAC1 antagonist -2.0% and USP1 inh -15.4%.
For N/C(=N\OC(=O)CCCc1ccccc1)c1ccccn1 the results were BRCA1 expr act 11.2µM*, EPAC2 antagonist 4.8%, EPAC2 agonist -2.3%, EPAC1 ag -2.4%, EPAC1 antagonist -18.9% and USP1 inh -3.1%.
For CCc1cccc(C)c1NC(=O)CN1C(=O)c2c(c3ccccc3n2C)C1c1ccc(OC)cc1 (stereo not given) the results were USP1 inh 11.7%.
Screening Fc1ccc2nc(N3CCOCC3)sc2c1 returned BRCA1 expr act 11.2µM*, EPAC2 antagonist 11.9%, EPAC2 agonist 8.2%, EPAC1 ag -3.3%, EPAC1 antagonist 0.5% and USP1 inh -8.8%.
For CCc1cnc2c(c1SCc1c(F)cccc1Cl)c(=O)n(C)c(=O)n2C the results were USP1 inh -25.1%.
CN(C)c1cccc(C(=O)NC2CCCCCC2)c1 was read as BRCA1 expr act 10µM*, EPAC2 antagonist 4.8%, EPAC2 agonist 0.1%, EPAC1 ag -1.5%, EPAC1 antagonist -11.2% and USP1 inh -20.2%.
Screening COCCN=c1scc(-c2cccs2)n1/N=C/c1ccc(O)c(O)c1O returned BRCA1 expr act -1.9%, EPAC2 antagonist -0.2%, EPAC2 agonist 13.1%, EPAC1 ag 0.6%, EPAC1 antagonist 56.2µM* and USP1 inh -11.5%.
Screening Cc1ccc(/C=C/C(=O)Nc2ccc(N(C)C)cc2)o1 returned BRCA1 expr act 3.98µM*, EPAC2 antagonist -2.3%, EPAC2 agonist 6.9%, EPAC1 ag -2.3%, EPAC1 antagonist 2.1% and USP1 inh -7.0%.
`COc1ccc(Cl)cc1NC(=O)c1oc2ccc(S(=O)(=O)N3CCCCC3)cc2c1C` gave USP1 inh 8.9%.
For CC(C)c1ccc(Nc2c(-c3ccccn3)nc3ccccn23)cc1 the results were USP1 inh -19.1%.
`CCN(CC)c1ccc(/C=C2\C(=O)c3ccc(C(=O)O)cc3C2=O)cc1` gave BRCA1 expr act 15.1%, EPAC2 antagonist inconclusive, EPAC2 agonist 7.1%, EPAC1 ag 6.3%, EPAC1 antagonist inconclusive and USP1 inh 14.1µM*.
For COc1cc(NC(=O)C(CCSC)NS(=O)(=O)c2ccc3c(c2)oc(=O)n3C)cc(OC)c1 (stereo not given) the results were USP1 inh -16.0%.
For CC(=O)Oc1ccc(/C=C2/CCc3ccccc3C2=O)cc1 the results were BRCA1 expr act 12.6µM*, EPAC2 antagonist -22.1%, EPAC2 agonist 11.0%, EPAC1 ag 6.7%, EPAC1 antagonist -5.8% and USP1 inh inconclusive.
Screening CN(C)S(=O)(=O)c1cccc(COC(=O)CN2C(=O)NC3(CCCC3)C2=O)c1 returned BRCA1 expr act 10.6%, EPAC2 antagonist -6.1%, EPAC2 agonist 6.1%, EPAC1 ag -8.4%, EPAC1 antagonist -1.7% and USP1 inh -6.9%.
For O=C1NCCN/C1=C\C(=O)c1cccc(Br)c1 the results were BRCA1 expr act 11.2µM*, EPAC2 antagonist 1.0%, EPAC2 agonist 8.2%, EPAC1 ag 3.9%, EPAC1 antagonist -9.9% and USP1 inh -15.8%.
Screening COc1cc(/C=C/CNC[C@H]2O[C@@H](n3cnc4c(N)ncnc43)[C@H](O)[C@@H]2O)ccc1O returned BRCA1 expr act -28.9%, EPAC2 antagonist -0.5%, EPAC2 agonist 8.3%, EPAC1 ag 7.3% and EPAC1 antagonist 0.5%.
`O=C(Nc1c(-c2ccccc2)[nH][nH]c1=O)c1ccc2c(c1)OCO2` gave EPAC2 antagonist -3.4%, EPAC2 agonist 7.8%, EPAC1 ag 12.6% and EPAC1 antagonist -3.1%.
Cc1ccccc1NC(=O)COC(=O)c1ccccc1OCC(=O)Nc1ccc(Br)cc1 was read as BRCA1 expr act 11.4%.
For COc1ccccc1/C=C/C=N/NC(=O)c1ccccn1 the results were BRCA1 expr act 5.01µM*, EPAC2 antagonist -6.9%, EPAC2 agonist 3.4%, EPAC1 ag -5.4%, EPAC1 antagonist -0.5% and USP1 inh -8.2%.
Screening O=C(NC1CCCCCC1)C(=S)NCc1ccccc1 returned BRCA1 expr act 11.2µM*, EPAC2 antagonist 1.4%, EPAC2 agonist 10.9%, EPAC1 ag -8.5%, EPAC1 antagonist -13.0% and USP1 inh -17.0%.
